Consider 16 molecules from PubChem BioAssay (NCI).

This is part of a sample that, as a whole, favours compounds with a hit. Of some 83,000 tested, about 20% had one in any assay.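 Percent growth is the endpoint: 0 to 100 indicates growth inhibition (40 means 60% inhibition), 0 means no net growth, and negative values indicate cell death.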 A number with no mark means an inactive call. Calls of active or inactive are those of the source. How the source made its calls: active means growth percent below 10; inactive means the rest.

Assay in all cases: NCI-60 one-dose screen, 48 h (100 = growth as untreated, 0 = no growth, -100 = all killed)
Details in all cases: 10 µM unless noted

Test [1] relates to T-47D breast.
Test [2] has as its system BT-549 breast.
Test [3] relates to MDA-MB-435 melanoma.
The test system of test [4] is SW-620 colon.
Test [5] deals with MCF7 breast.
The subject of test [6] is HCT-116 colon.
In test [7] the test system is HCC-2998 colon.
For test [8], the system named is KM12 colon.

Take `COc1cc(C(=O)c2c(N)ncn2-c2ccccc2)cc(OC)c1OC`: the growth in test [1] is 101%; in test [2], 98.8%; in test [3], 43.8%; in test [4], 88.1%; in test [5], 87.1%; in test [6], 90.3%. Also, the growth in test [7] is 99.6%; in test [8], 72.4%.

In the case of `FC(F)(F)c1[nH]ncc1-c1nc2c(N3CCCCC3)cc3[nH]ncc3c2c2c1CCCC2`, the growth in test [1] was -4.06% (active); in test [2], -52.7% (active); in test [3], 10.8%; in test [4] it was 6.31% (active); in test [5] it was 3.33% (active); in test [6], 3.74% (active). The growth in test [7] was -8.43% (active); in test [8], 11.1%.

`COc1ccc(/C=C/C(=O)c2cc3c(N)c(C(=O)Nc4ccc(OC)cc4)sc3nc2C)cc1`: the growth in test [1] was 57.2%; in test [2], 24.6%; in test [3] it was -23% (active); in test [4], 19.2%; in test [5], 14.3%; in test [6], 16.6%. Besides, the growth in test [7] was 15.9%; in test [8], 13.1%.

In the case of `O=C(Nc1ncc(Cc2ccccc2Cl)s1)c1cccs1`, the growth in test [1] was 56.1%; in test [2], 68.7%; in test [3], 3.49% (active); in test [4], 58.6%; in test [5], 46.3%; in test [6] it was 58.1%. Also, the growth was 72.8% in test [7] and 29.3% in test [8].

As for `CC(CN)[C@@H]1CC[C@]2(CO)CC[C@]3(C)[C@H](CC[C@@H]4[C@@]5(C)CCC(N)C(C)(C)[C@@H]5CC[C@]43C)[C@@H]12` (stereo partly drawn), the growth is 6% (active) in test [1]; 44.9% in test [2]; -29.2% (active) in test [3]; -75.7% (active) in test [4]; -71.2% (active) in test [5]; -81.2% (active) in test [6]. Moreover, the growth was -77.5% (active) in test [7] and -73.5% (active) in test [8].

On to `CO[C@H](C(=O)[C@@H](O)[C@@H](C)O)[C@@H]1Cc2cc3cc(O[C@H]4C[C@@H](O[C@H]5C[C@@H](O)[C@H](O)C(C)O5)[C@H](O)C(C)O4)c(C)c(O)c3c(O)c2C(=O)[C@H]1O[C@H]1C[C@@H](O[C@H]2C[C@@H](O[C@H]3C[C@@H](OC)[C@H](O)C(C)O3)[C@@H](O)C(C)O2)C(O)(O)C(C)O1` (stereo partly drawn), for which the growth in test [1] was 0.438% (active); in test [2] it was -20.1% (active); in test [3], -30.5% (active); in test [4], 22%; in test [5], 4.2% (active); in test [6] it was 6.1% (active). Further, the growth in test [7] was -13.7% (active); in test [8] it was 9.69% (active).

Regarding `NNC(=S)N/N=C/c1ccccn1`, the growth was 9.69% (active) in test [1]; 55% in test [2]; 46.4% in test [3]; 51.3% in test [4]; 15.7% in test [5]; 19.8% in test [6]. Besides, the growth is 28.8% in test [7] and 29.2% in test [8].

For `CCCC(O)Cn1ncc(C(=O)OCC)c1NC(=O)NCc1cccc(F)c1` (stereo not drawn), the growth in test [1] was 88.2%; in test [2] it was 78.5%; in test [3], 101%; in test [4] it was 107%; in test [5] it was 91.8%; in test [6] it was 71.6%. Moreover, the growth was 90.6% in test [7] and 105% in test [8].

As for `Cn1c(/C=C/[N+](=O)[O-])cc2ccccc21`, the growth in test [1] is 37.4%; in test [2], -43.2% (active); in test [3] it was -21.6% (active); in test [4], -70.8% (active); in test [5], -50.5% (active); in test [6], -74% (active). Besides, the growth is -95.1% (active) in test [7] and -63.8% (active) in test [8].

As to `O=C1NC(=O)c2c1c1c3ccccc3[nH]c1c1oc3ccc(F)cc3c21`, the growth in test [1] was 24.4%; in test [2] it was 71%; in test [3] it was 76%; in test [4], 64.6%; in test [5] it was 34%; in test [6], 69%. Further, the growth in test [7] was 65.6%; in test [8] it was 45.9%.

As for `CC/C=C\C/C=C/C=C1/C(=O)C=C[C@@H]1C/C=C\CCCC(=O)OC`, the growth in test [1] was 16.7%; in test [2] it was -21.9% (active); in test [3], -39.3% (active); in test [4], -14.3% (active); in test [5] it was 18.6%; in test [6], -76.1% (active). Further, the figures for the growth in test [7] and in test [8] were 62% and 20.4%, respectively.

`Cc1ccc(N=Nc2c(N)nn(-c3ccccc3)c2N)cc1`: the growth in test [1] was 21.5%; in test [2], -3.98% (active); in test [3], -52.1% (active); in test [4], 23.2%; in test [5] it was 7.61% (active); in test [6] it was 15.6%. Moreover, the growth in test [7] was 46.1%; in test [8] it was 27.6%.

Consider `CCNCc1ccc(O)c2ncccc12`, for which the growth is 27.3% in test [1]; 40.8% in test [2]; 16.6% in test [3]; 33.1% in test [4]; 17.3% in test [5]; 21.6% in test [6]. Besides, the growth in test [7] is 45.9%; in test [8] it was 29.2%.

Turning to `COc1ccc(C2CC(c3ccc(Nc4nc(Nc5ccc(F)cc5)nc(Nc5ccc(F)cc5)n4)cc3)=NN2C(C)=O)cc1` (stereo not drawn), the growth in test [1] was 69.8%; in test [2] it was 96.2%; in test [3] it was 92.1%; in test [4], 101%; in test [5] it was 98.9%; in test [6], 93.5%. The growth in test [7] was 37.6%; in test [8], 95.3%.

In the case of `CCN(CC)c1ccc(N2C(=O)/C(=C/c3cccs3)SC2=S)cc1`, the growth in test [1] is 83%; in test [2], 102%; in test [3], 95.4%; in test [4], 103%; in test [5], 89.9%; in test [6], 95.9%. The values for the growth in test [7] and in test [8] were 110% and 100%, respectively.

As for `C#Cc1cccc(Nc2nc3ccc([N+](=O)[O-])cc3nc2Nc2cccc(C#C)c2)c1`, the growth is -36.1% (active) in test [1]; -59.3% (active) in test [2]; -78% (active) in test [3]; -64.2% (active) in test [4]; -12.6% (active) in test [5]; -94.7% (active) in test [6]. For the same molecule, the growth is -80.8% (active) in test [7] and -77.9% (active) in test [8].
